Screen size: about 220,000 compounds; about 2,000 (0.91%) were called active. Roughly 2% stayed inconclusive and do not appear here. No stated cut-off is given here; in the data, inconclusive means inhibition above about 80% without an active follow-up result; inactive means below that; test concentration not stated here. These entries were drawn from the full list. Entries with a potency or affinity are not part of this list.
Experiment: M. tuberculosis H37Rv growth inhibitors, H37Rv strain (AID 1626);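 further: bacteria incubated seven days before Alamar blue readout; 0% = bacteria only wells and 100% = bacteria with antibiotic wells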
Details: hits give high values, concentration not given here

Compound | inhibition
O=c1ccnc(SCc2ccccc2Cl)[nH]1 | 3.49% (inactive)
CN(C)c1ccccc1C(=O)N1CCCC(C(=O)c2ccc3ccccc3c2)C1 (configuration not stated) | -4.94% (inactive)
CCc1ccc2c(c1)[C@]1(C(=O)N2)[C@@H]2C(=O)N(Cc3ccccc3)C(=O)[C@@H]2[C@@H]2CCCN21 | 3.94% (inactive)
CCn1nc(C)cc1C(=O)N1CCCC(C(=O)c2ccc3ccccc3c2)C1 (configuration not stated) | 5.72% (inactive)
CCc1cccc2c1NC(=O)[C@]21[C@@H]2C(=O)N(Cc3ccccc3)C(=O)[C@@H]2[C@@H]2CCCN21 | -9.59% (inactive)
Cc1cccc2c1NC(=O)C21N2CCCC2C(C(=O)c2ccc3ccccc3c2)C12C(=O)Nc1ccccc12 (configuration not stated) | 21.8% (inactive)
CC(C)c1cc(C(=O)N2CCCC(C(=O)c3ccc4ccccc4c3)C2)on1 (configuration not stated) | 5.22% (inactive)
Nc1nc(N2CCN(C(=O)c3ccco3)CC2)nc2ccc(Br)cc12 | 10.2% (inactive)
Nc1c(Cl)ncnc1N1CCCC1 | -5.84% (inactive)
CCCCOCCCNS(=O)(=O)c1ccccc1 | -3.58% (inactive)
Cc1cc(Nc2cccc([N+](=O)[O-])c2)c2cccc(C)c2n1 | -6.77% (inactive)
Cc1ccccc1C(=O)NNC1CC(=O)N(c2ccc3c(c2)OCCO3)C1=O (configuration not stated) | -10.4% (inactive)
O=C(COC(=O)c1ccc(O)cc1)Nc1cc(C(F)(F)F)ccc1Cl | 0.39% (inactive)
CCS(=O)(=O)CCSc1nc2ccccc2o1 | 3.19% (inactive)
c1ccc2oc(CCc3nc4ccccc4o3)nc2c1 | 0.98% (inactive)
CCC(=O)c1ccc(OCCn2cnc3ccccc32)cc1 | 9.27% (inactive)
COc1cc(NC(=O)c2ccco2)c(OC)cc1NC(=O)c1cc(OC)c(OC)c(OC)c1 | 3.83% (inactive)
COc1ccc(NC(=O)c2ccco2)c(OC)c1 | -9.54% (inactive)
Cc1ccc(-c2nnn(CC(=O)N(CC(=O)NC3CCCCC3)c3ccc(F)c(Cl)c3)n2)o1 | 1.56% (inactive)
O=C(Nc1ccccc1)N(Cc1ccc2c(c1)OCO2)Cc1nc2ccccc2c(=O)[nH]1 | 9.11% (inactive)
CCOC(=O)C1(CCc2ccccc2)CCN(Cc2nccn2CC)CC1 | 4.84% (inactive)

Compound | inhibition
CCOC(=O)C1(CCc2ccccc2)CCN(Cc2ccc(O)cc2)CC1 | 1.73% (inactive)
Cn1cnnc1SCNC(=O)C(F)(F)F | -14.5% (inactive)
Cc1oc2cc(OC(C)C(=O)O)ccc2c(=O)c1Oc1ccccc1 (configuration not stated) | -9.62% (inactive)
COc1ccccc1-c1coc2cc(OC(=O)/C=C/c3ccccc3)ccc2c1=O | 12.4% (inactive)
CCN(CC)C(=O)Oc1ccc2c(=O)c(-c3ccccc3)coc2c1 | 8.19% (inactive)
CCOC(=O)c1oc2cc(OC(C)=O)ccc2c(=O)c1-c1ccc(OC)c(OC)c1 | -4.14% (inactive)
CCOC(=O)c1oc2cc(OCC(N)=O)ccc2c(=O)c1-c1ccc(OC)c(OC)c1 | -2.49% (inactive)
Cc1oc2cc(OCC(=O)O)ccc2c(=O)c1Oc1ccccc1 | -10.7% (inactive)
CC(=O)Oc1ccc2c(=O)c(-c3ccccc3)coc2c1 | 71.2% (inactive)
COc1ccccc1-c1coc2cc(OC(=O)N3CCOCC3)ccc2c1=O | 0.83% (inactive)
CCOC(=O)N1CCC(NC(=O)C2CCN(S(=O)(=O)c3ccc4c(c3)oc(=O)n4C)CC2)CC1 | -3.61% (inactive)
Cc1ccc(OCCNC(=O)c2cc(C(=O)NCCOc3ccc(C)cc3)cc([N+](=O)[O-])c2)cc1 | 1.97% (inactive)
O=C1c2cc3ccccc3c(-c3ccccc3)c2C(=O)N1c1ccccn1 | 11.2% (inactive)
O=C(C1CCC(N2C(=O)C3CC=CCC3C2=O)CC1)N1CCCCC1 (configuration not stated) | 0.53% (inactive)
COc1ccccc1-c1coc2cc(OCC(=O)OCc3ccccc3)ccc2c1=O | 8.31% (inactive)
COc1ccc2c(C#N)c3ccccn3c2c1 | 8.95% (inactive)
N#Cc1c2ccc(OCC(N)=O)cc2n2ccccc12 | 5.54% (inactive)
CCOc1ccccc1Oc1coc2cc(OCC(=O)O)ccc2c1=O | 1.18% (inactive)
CS(=O)(=O)Nc1ccccc1NS(C)(=O)=O | 2.07% (inactive)
Cc1nnc(SCC(=O)NCc2ccc(Cl)cc2)[nH]c1=O | -5.88% (inactive)
CC(=O)c1cccc(NC(=O)CC2S/C(=N/N=C/c3ccccc3)NC2=O)c1 (configuration not stated) | 5.53% (inactive)

Compound | inhibition
Cc1ccc(C(=O)CC(=O)c2cccc(F)c2)c(O)c1 | 21% (inactive)
O=C(CC(=O)c1ccccc1O)c1ccc(F)cc1 | -0.45% (inactive)
N=C1C(c2ccccc2)=C(O)CN1c1cccc(S(=O)(=O)Nc2cccc(C(F)(F)F)c2)c1 | 71.6% (inactive)
CCc1ccc(NC(=O)C(C)OC(=O)C2CCC(=O)N2)cc1 (configuration not stated) | -4.48% (inactive)
Cc1ccccc1NC(=S)NCCc1ccccn1 | 1.47% (inactive)
Cc1cc(C)cc(N(CC(=O)NCC2CCCO2)C(=O)CN2C(=O)COc3ccccc32)c1 (configuration not stated) | -1.08% (inactive)
COc1ccc(OCCOc2ccc(C)nc2[N+](=O)[O-])cc1 | 9.48% (inactive)
CCC(CO)NCC#Cc1ccccc1 (configuration not stated) | -0.71% (inactive)
CCC(CO)NCc1ccc(Br)cc1 (configuration not stated) | 2.11% (inactive)
CCN1CCN(C(c2cc3cccc(C)c3[nH]c2=O)c2nnnn2Cc2ccccc2)CC1 (configuration not stated) | -2.17% (inactive)
O=[N+]([O-])C(=C1Nc2ccccc2N1)C(Cl)=C(Cl)Cl | 0.64% (inactive)
O=[N+]([O-])c1ccc(O)c2ncccc12 | 79% (inactive)
COC(=O)c1ccc(COc2cc([N+](=O)[O-])cc3cccnc23)cc1 | -7.07% (inactive)
Cc1ccc([N+](=O)[O-])c2cccnc12 | -9.13% (inactive)
Clc1cc2cccnc2c2ccccc12 | -3.53% (inactive)
O=[N+]([O-])c1cc(F)c2cccnc2c1O | -0.05% (inactive)
O=[N+]([O-])c1cc(Cl)c2cccnc2c1O | 3.31% (inactive)
Oc1c(I)cc(I)c2cccnc12 | 76.2% (inactive)
CCOC(=O)COc1cc([N+](=O)[O-])cc2cccnc12 | 3.26% (inactive)
CCOc1ccccc1CN1C(=O)c2ccccc2C1C(=O)NCC1CCCO1 (configuration not stated) | 1.98% (inactive)

Reference: PubChem BioAssay AID1626 (SRMLSC, 2009)
